For 86 sequences, binding signal results are on record in article PMC10668032, “Altered binding affinity of SIX1-Q177R correlates with enhanced WNT5A and WNT pathway effector expression in Wilms tumor”.

Whole data set: some 33,000 sequences, median “e-score” near -0.05, cut for the highest 2% near 0.38. Many of the other results were omitted from the sample, so the highest values are more common in it than they were.

The test has as its target T1, SIX1-Q177R homeodomain (human, UniProt Q15475 108-198, Q177R).
T1 sequence: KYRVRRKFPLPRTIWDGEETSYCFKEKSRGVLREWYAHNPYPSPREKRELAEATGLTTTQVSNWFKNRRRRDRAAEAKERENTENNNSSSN
The experiment in a line: universal protein binding microarray; Universal all-10-mer PBM (8x60K, AMADID 030236), 300 nM GST-tagged protein, Alexa Fluor 488 anti-GST; buffer, salt, pH and temperature not stated (as in Berger); high values mean tight binding. Conditions: protein: ivt; tags: N-terminal GST; dsDNA, one strand shown. Put shortly: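 Homeodomains carrying a GST tag were produced by in vitro transcription/translation, then quantified by anti-GST western blot against a recombinant GST standard curve. Duplicate applications at 300 nM final concentration were made to universal 'all 10-mer' protein binding microarrays in 8×60K format. The Universal PBM Analysis Suite was used to express binding as 8-mer E-scores.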
As for GGGTCGGA, the binding signal turned out to be 0.227 ± 0.0525 E-score.
CACAACTG: the binding signal was 0.1786 ± 0.00129 E-score.
With CGCGACAC, the binding signal was 0.4355 ± 0.00314 E-score.
ATACCACG: the binding signal came to 0.216 ± 0.0275 E-score.
The same measure for CGGGTTAC: 0.159 ± 0.0432 E-score.
The value for CCCGGACA was 0.233 ± 0.00728 E-score; that for ACCAACTC was 0.169 ± 0.01 E-score.
As to TCGTGTCA, the binding signal worked out at 0.4434 ± 0.00419 E-score.
Take AGGATACT: the binding signal stood at 0.167 ± 0.0416 E-score.
Take AACTAACA: the binding signal was found to be 0.2417 ± 0.000339 E-score.
CACGTCGA: the binding signal came out at 0.177 ± 0.0103 E-score.
As for CGCCCAGC, the binding signal is 0.161 ± 0.0486 E-score.
In the case of AGGGGTCA, the binding signal came out at 0.28 ± 0.00906 E-score.
The same measure for AGGCTACC: 0.187 ± 0.00757 E-score; for CCACACCC: 0.393 ± 0.0374 E-score; for CTGATCCC: 0.232 ± 0.00636 E-score.
The same measure for ACACCTGA: 0.4477 ± 0.00107 E-score; for AGGTTACA: 0.182 ± 0.0252 E-score.
With CACCTTCA, the binding signal was found to be 0.241 ± 0.0302 E-score.
The same measure for CGGGATCA: 0.269 ± 0.00773 E-score; for CGGGCACA: 0.1994 ± 0.000764 E-score; for TCGGATAA: 0.194 ± 0.0204 E-score.
As for CACCCCGC, the binding signal stood at 0.337 ± 0.0136 E-score.
The value for GGTGCACA was 0.268 ± 0.0361 E-score; that for GCGTGTGA was 0.347 ± 0.0138 E-score; that for ACACTTCC was 0.349 ± 0.026 E-score.
For GTGTTACA, the binding signal came to 0.4422 ± 0.00139 E-score.
As to CACCCCCG, the binding signal was found to be 0.325 ± 0.0496 E-score.
TGTACACA: the binding signal amounted to 0.353 ± 0.00919 E-score.
The value for GTGTTGAA was 0.396 ± 0.00711 E-score.
The value for ACACTAGA was 0.318 ± 0.0323 E-score; that for ACACGCAT was 0.383 ± 0.00385 E-score; that for CGGCGTCA was 0.219 ± 0.00435 E-score.
CATACACC: the binding signal was found to be 0.4625 ± 0.00144 E-score.
Consider CCACACCA, for which the binding signal came out at 0.393 ± 0.0307 E-score.
On to ACCCCTTA, for which the binding signal amounted to 0.228 ± 0.014 E-score.
On to ACCCCACT, for which the binding signal was determined as 0.207 ± 0.00426 E-score.
On to AGAGCACC, for which the binding signal turned out to be 0.202 ± 0.0183 E-score.
CACCGGTA: the binding signal turned out to be 0.345 ± 0.00414 E-score.
For GCGTTACA, the binding signal turned out to be 0.201 ± 0.00911 E-score.
As to CCGACTCG, the binding signal came out at 0.159 ± 0.0511 E-score.
As to AACTACCC, the binding signal turned out to be 0.151 ± 0.011 E-score.
Take CGGGTTCA: the binding signal worked out at 0.175 ± 0.04 E-score.
As to CTTTACCC, the binding signal came to 0.171 ± 0.0198 E-score.
The value for ATCTACAC was 0.404 ± 0.0153 E-score; that for ACACCCTA was 0.4661 ± 0.00184 E-score; that for CCCGATGA was 0.16 ± 0.00231 E-score.
As to GCACCACC, the binding signal came to 0.261 ± 0.00493 E-score.
Take CACCCCGA: the binding signal came out at 0.346 ± 0.0278 E-score.
The same measure for TGCCGACA: 0.177 ± 0.00329 E-score; for ACCCGATA: 0.237 ± 0.00872 E-score.
As to CCTCTCGA, the binding signal came to 0.17 ± 0.0627 E-score.
As for AGAGTGTC, the binding signal came out at 0.412 ± 0.00919 E-score.
The same measure for AAGTGTAA: 0.4 ± 0.0567 E-score.
Consider TGTCCACA, for which the binding signal worked out at 0.205 ± 0.0326 E-score.
ACGCACAC: the binding signal was found to be 0.307 ± 0.0495 E-score.
In the case of CCACCTAC, the binding signal stood at 0.17 ± 0.0551 E-score.
For the sequence ACACCTGG, the binding signal turned out to be 0.448 ± 0.00897 E-score.
CTACACTC: the binding signal came to 0.412 ± 0.0145 E-score.
As for CCGGGGTC, the binding signal came out at 0.323 ± 0.0298 E-score.
As to CGCTTACA, the binding signal came out at 0.196 ± 0.0288 E-score.
For the sequence CCCTTTGC, the binding signal turned out to be 0.219 ± 0.0339 E-score.
Regarding GCACCGCC, the binding signal was 0.265 ± 0.00467 E-score.
Take ATGTCGGG: the binding signal turned out to be 0.199 ± 0.029 E-score.
In the case of ACACCGCC, the binding signal was 0.4737 ± 0.0034 E-score.
With GGTCGAAC, the binding signal was found to be 0.22817 ± 0.00017 E-score.
In the case of GTGATACA, the binding signal is 0.172 ± 0.0198 E-score.
Turning to ATGTGGTG, the binding signal is 0.271 ± 0.0248 E-score.
For the sequence CGATCACG, the binding signal is 0.173 ± 0.0459 E-score.
In the case of ACACTGAG, the binding signal was 0.354 ± 0.00682 E-score.
The value for CCACCCGA was 0.206 ± 0.00492 E-score; that for CCGGGTAA was 0.177 ± 0.0166 E-score.
The same measure for AGTGCACA: 0.171 ± 0.00742 E-score; for CACTTGTC: 0.161 ± 0.0236 E-score.
On to CCCGCCCC, for which the binding signal turned out to be 0.1792 ± 0.00129 E-score.
In the case of GAGAACAC, the binding signal came to 0.3811 ± 0.000742 E-score.
The value for AGACACGG was 0.377 ± 0.019 E-score; that for AGCACCGA was 0.197 ± 0.00674 E-score; that for AGTGTGAT was 0.223 ± 0.0157 E-score.
The same measure for CCCACGGA: 0.161 ± 0.00447 E-score; for CTACACAG: 0.161 ± 0.084 E-score; for TGTCGTAA: 0.163 ± 0.00414 E-score.
As to ACACGAAA, the binding signal is 0.302 ± 0.0196 E-score.
Take GCTGTGGA: the binding signal turned out to be 0.17 ± 0.0188 E-score.
Regarding AATGGGGT, the binding signal came out at 0.246 ± 0.0257 E-score.
Turning to CACACATG, the binding signal amounted to 0.165 ± 0.0245 E-score.
